Measured values taken from PMC5540273 (PLoS ONE, 2017).

Key:
Conditions in all cases: concentration: 1 μM, replicates: in singlicate; n = 1
FLT3 = test system: FLT3
FLT4 = test system: FLT4
FRK = test system: FRK
FYN = test system: FYN
GAK = test system: GAK
GCN2(Kin.Dom.2,S808G) = test system: T1, GCN2(Kin.Dom.2,S808G)
T1 construct: gene EIF2AK4

GRK1 = test system: GRK1
GRK2 = test system: T2, GRK2
T2 construct: gene ADRBK1

GRK3 = test system: T3, GRK3
T3 construct: gene ADRBK2

GRK4 = test system: GRK4
GRK7 = test system: GRK7
GSK3A = test system: GSK3A
GSK3B = test system: GSK3B
HASPIN = test system: T4, HASPIN
T4 construct: gene GSG2

HCK = test system: HCK
HIPK1 = test system: HIPK1
HIPK2 = test system: HIPK2
HIPK3 = test system: HIPK3
HIPK4 = test system: HIPK4
HPK1 = test system: HPK1
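Further: KINOMEscan kinase panel screen.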

Compound | %Inh (FLT3) [%] | %Inh (FLT4) [%] | %Inh (FRK) [%] | %Inh (FYN) [%] | %Inh (GAK) [%] | %Inh (GCN2(Kin.Dom.2,S808G)) [%] | %Inh (GRK1) [%] | %Inh (GRK2) [%] | %Inh (GRK3) [%] | %Inh (GRK4) [%] | %Inh (GRK7) [%] | %Inh (GSK3A) [%] | %Inh (GSK3B) [%] | %Inh (HASPIN) [%] | %Inh (HCK) [%] | %Inh (HIPK1) [%] | %Inh (HIPK2) [%] | %Inh (HIPK3) [%] | %Inh (HIPK4) [%] | %Inh (HPK1) [%]
Cc1nnc(-c2ccc3occ(-c4ccc(S(C)=O)cc4)c3c2)[nH]1 (stereo not shown) | 33 | 18 | 1 | 0 | 24 | 0 | 20 | 0 | 40 | 11 | 6 | 86 | 75 | 25 | 0 | 69 | 84 | 81 | 36 | 0
CCn1c(-c2ccccn2)nc2cnccc21 [SB-736398] | 2 | 0 | 17 | 0 | 9 | 10 | 1 | 5 | 78 | 1 | 0 | 22 | 0 | 47 | 0 | 0 | 13 | 0 | 0 | 38
Cc1cccc(-c2nc(-c3ccc(S(C)(=O)=O)cc3)sc2-c2ccnc(NCCc3ccccc3)c2)c1 | 0 | 7 | 66 | 0 | 0 | 16 | 11 | 0 | 6 | 0 | 7 | 0 | 0 | 42 | 0 | 15 | 0 | 6 | 8 | 11
COc1ccccc1CNC(=O)c1cc(C(=O)c2ccccc2C)c[nH]1 [GSK364507] | 0 | 5 | 0 | 42 | 15 | 9 | 0 | 0 | 37 | 0 | 0 | 15 | 0 | 0 | 0 | 0 | 0 | 10 | 0 | 26
Cc1csc(-c2nc(Nc3ccncc3)c3ccccc3n2)n1 [GW869640] | 39 | 6 | 4 | 24 | 21 | 13 | 27 | 0 | 0 | 29 | 17 | 0 | 46 | 87 | 23 | 7 | 23 | 36 | 7 | 3
Cl.c1ccc(-c2n[nH]cc2-c2ccnc(-c3ccc(CN4CCOCC4)cc3)c2)nc1 [GW776245] | 0 | 14 | 0 | 0 | 46 | 0 | 37 | 0 | 0 | 31 | 0 | 0 | 0 | 0 | 13 | 54 | 0 | 0 | 17 | 64
COc1ccc2nc(-c3cccc(C)n3)nc(Nc3ccncc3)c2c1 [GSK204919] | 0 | 5 | 9 | 13 | 8 | 0 | 0 | 0 | 43 | 0 | 0 | 0 | 19 | 15 | 0 | 0 | 0 | 11 | 0 | 28
Cc1cc(NCC(c2ccccc2)c2ccccc2)nc(NCc2ccc(C(F)(F)F)cc2)n1 [GW497681] | 0 | 0 | 0 | 0 | 0 | 0 | 0 | 0 | 22 | 0 | 0 | 4 | 0 | 0 | 0 | 0 | 0 | 0 | 0 | 23
CCCc1ccc(S(=O)(=O)NC2CCN(c3ccnc(Nc4ccc(F)cc4)n3)C2)cc1 (stereo not shown) [GSK1379715] | 0 | 0 | 8 | 0 | 10 | 0 | 100 | 0 | 33 | 0 | 0 | 2 | 21 | 0 | 0 | 0 | 0 | 0 | 0 | 37
CS(=O)(=O)c1ccc(-c2nc3n(c2-c2ccncc2)CCC3)cc1 [SKF-105942] | 0 | 0 | 16 | 12 | 7 | 9 | 7 | 0 | 24 | 23 | 0 | 0 | 10 | 0 | 0 | 0 | 0 | 8 | 0 | 37
COc1ccc(CNC(=O)NC2CCN(c3ccnc(Nc4cc(OC)c(OC)c(OC)c4)n3)C2)cc1 (stereo not shown) [GSK1379748] | 71 | 26 | 5 | 22 | 16 | 0 | 0 | 0 | 40 | 0 | 0 | 7 | 0 | 38 | 0 | 0 | 8 | 33 | 0 | 53
Cn1ccc2ncnc(Oc3ccc(Nc4nc5ccccc5[nH]4)cc3)c21 | 0 | 0 | 0 | 0 | 0 | 0 | 4 | 0 | 0 | 9 | 0 | 12 | 0 | 50 | 8 | 17 | 0 | 0 | 9 | 0
O=S(=O)(c1ccc(-c2ccnc3[nH]ccc23)cc1)N1CCCC1 [GSK846226] | 0 | 0 | 0 | 25 | 28 | 0 | 0 | 0 | 0 | 0 | 0 | 15 | 16 | 12 | 0 | 45 | 0 | 48 | 23 | 25
COc1cc2ncn(-c3cc(OCC4CCCO4)c(C(N)=O)s3)c2cc1OC (stereo not shown) [GSK204607] | 0 | 36 | 17 | 33 | 53 | 0 | 0 | 0 | 16 | 0 | 0 | 20 | 0 | 26 | 0 | 7 | 0 | 17 | 52 | 15
